According to PubChem BioAssay AID504908 (NMMLSC, 2011):
“And” between values parts separate entries of the source, which are not always exact repeats. Equal entries are not always repeated. Among all 1,300 compounds or so, about 25 (2%) were called active.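 The calls were made as follows: active = inhibition above a set limit, roughly 3 SD of non-fluorescent compound noise (cut at about 38% in these data); inactive = inhibition at or below that limit.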 Not all results are given here.

Molecular target: AP-2 complex subunit beta (Homo sapiens) (UniProt P63010)
Assay: inhibitors of arrestin peptide binding to AP2, confirmation, biochemical, cherry pick 1, flow cytometry beads (AID 504908);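 also: loss of bead fluorescence from 50 nM FITC arrestin peptide bound to appendage; 0% = negative control wells and 100% = excess unlabelled arrestin peptide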
Conditions: GST-AP2 beads, FITC arrestin peptide binding, at 10 µM, stronger effect = higher value, GST-fused beta2-adaptin appendage, R879A mutant

Chain of AP-2 complex subunit beta (Homo sapiens) (P63010 whole entry, looked up, one chain of several): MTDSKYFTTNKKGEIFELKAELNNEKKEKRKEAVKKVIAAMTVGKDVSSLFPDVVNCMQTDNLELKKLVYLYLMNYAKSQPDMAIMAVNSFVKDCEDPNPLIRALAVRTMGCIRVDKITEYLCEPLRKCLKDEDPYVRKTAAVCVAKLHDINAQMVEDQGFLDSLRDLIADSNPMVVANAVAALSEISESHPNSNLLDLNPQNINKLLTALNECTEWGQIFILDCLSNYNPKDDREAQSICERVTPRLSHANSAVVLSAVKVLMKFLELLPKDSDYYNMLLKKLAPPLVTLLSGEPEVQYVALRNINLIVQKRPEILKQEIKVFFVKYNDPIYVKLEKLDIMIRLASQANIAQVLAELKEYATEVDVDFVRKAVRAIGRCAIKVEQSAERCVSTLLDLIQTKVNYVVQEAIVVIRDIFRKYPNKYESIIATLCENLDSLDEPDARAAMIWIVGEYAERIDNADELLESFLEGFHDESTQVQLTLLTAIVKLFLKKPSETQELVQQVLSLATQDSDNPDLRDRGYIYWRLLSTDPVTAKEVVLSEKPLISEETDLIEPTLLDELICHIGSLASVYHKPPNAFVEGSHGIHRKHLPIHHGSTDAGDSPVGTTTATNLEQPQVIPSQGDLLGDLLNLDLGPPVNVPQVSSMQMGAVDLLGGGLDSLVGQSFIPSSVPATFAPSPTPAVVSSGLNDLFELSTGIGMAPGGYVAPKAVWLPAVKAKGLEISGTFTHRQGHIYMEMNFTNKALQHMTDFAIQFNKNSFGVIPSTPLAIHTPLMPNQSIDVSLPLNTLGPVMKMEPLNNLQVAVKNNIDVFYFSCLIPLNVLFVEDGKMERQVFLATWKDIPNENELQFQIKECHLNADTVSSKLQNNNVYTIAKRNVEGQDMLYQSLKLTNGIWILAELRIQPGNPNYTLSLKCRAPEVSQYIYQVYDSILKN

inhibition, inactive:
CN(C(=O)COC(=O)c1cc(=O)[nH]c2ccccc12)C1CCCCC1 -1.7%
Cc1ccc(CN2C(=O)CCC2C(=O)NCCCN2CCCCC2C)cc1 (centres undefined) 10.8%
CC(NC(=O)c1cc2cc(Cl)ccc2oc1=N)c1ccccc1 (centres undefined) -6.34%
COC(=O)c1cc(NC(=O)c2nn(C)c(=O)c3ccccc23)cc(C(=O)OC)c1 -5.22%
COc1ccc(CCNc2ncnc3c2nnn3Cc2ccccc2)cc1 -10.5%
CCn1c(=O)n(CC)c2cc(N3CCCC3)c(NC(=O)c3ccccc3Br)cc21 -0.2%
CC(NCCc1ccc(S(N)(=O)=O)cc1)C(=O)NCc1ccccc1 (centres undefined) 5.93%
O=C(C1CCCO1)N1CCN(S(=O)(=O)c2ccc(Br)cc2)CC1 (centres undefined) -1.61%
Cc1ccc(CNC(=O)C2CC(=O)N(C3CCCCCCC3)C2)cc1 (centres undefined) -8.23%
Cc1ccc(S(=O)(=O)N2CCCCC2)cc1NC(=O)c1cccnc1 -9.09%
NC(=O)C1CCN(C(=O)CC2C(=O)NCCN2Cc2cccc(Oc3ccccc3)c2)CC1 (centres undefined) 0.55%
CCCc1ccc(-c2csc(NC(=O)Cc3cccs3)n2)cc1 8.55%
Cc1cccc(Nc2ccccc2C(=O)NCc2ccco2)c1C 6.33%
Cc1ccc(S(=O)(=O)N2CCN(C(=O)c3ccccc3-c3nc4ccccc4s3)CC2)c(C)c1 15.9%
COc1cc2c(cc1NC(=O)COC(=O)/C=C/c1ccccc1)oc1ccccc12 -9.67%
Cc1ccc(Nc2ccc(C(N)=O)cc2[N+](=O)[O-])cc1 -3.07%
CC(C)C[C@H](NC(=O)N1CCn2c1nc1ccccc12)C(=O)NC1CC1 9.68%
Cc1ccc(C)c(NC(=S)NNC(=S)Nc2ccc(C(C)C)cc2)c1 -5%
Cc1cccc(C)c1NC(=O)C(Cl)C(=O)c1ccccc1 (centres undefined) 8.36%
CC(C)c1nnc(NC(=O)CCC(=O)N2CCN(c3cccc(Cl)c3)CC2)s1 1.25%
Cc1cccc(NC(=S)NC(=O)c2ccc(Br)o2)c1 -4.95%
CC(=O)NCCNC(=O)c1cc(-c2cccc3ccccc23)nc2ccccc12 -1.13%
CCOC(=O)N1CCN(C(=O)CNC(=O)Cc2ccc(Cl)cc2)CC1 -12.2%
Brc1ccccc1C1Nc2cccc3cccc(c23)N1 14.3%
O=C(NCc1ccco1)c1ccc(CS(=O)(=O)Cc2ccc(F)cc2)o1 3.68%
CCOc1ccc(C(=O)NC2CCN(CC(=O)NCc3cccs3)CC2)cc1 -3.4%
Cc1ccc(S(=O)(=O)/N=C(/Nc2ccccn2)c2ccc(Cl)cc2)cc1 13.7%
CC(Oc1ccccc1)C(=O)NN1Cc2ccccc2C1=N (centres undefined) -3.2%
Cn1c(=O)c([N+](=O)[O-])c(Oc2ccccc2)c2ccccc21 2.7%
CCC(C(=O)OC)n1cnc2c(oc3ccccc32)c1=O (centres undefined) -3.46%
CN(C)c1ccc(NC(=O)c2ccncc2)c2ccccc12 -3.42%
COc1ccc(/C=C2\SC(=S)N(CCC(=O)Nc3ccccn3)C2=O)cc1OC 17.1%
CCC(=O)Nc1nc2ccccc2n1Cc1ccccc1C -4.23%
O=C(NCC1(N2CCCCC2)CCCCC1)c1cccc(S(=O)(=O)Nc2ccccc2Cl)c1 -1.26%
COC(=O)C1CC2=C(CC(C)(C)CC2=O)N(c2ccccc2)C1=O (centres undefined) -13.1%
CN1C(=O)/C(=C/c2ccco2)SC1=Nc1cccc(C(=O)O)c1 9.02%
Cc1cc(C(=O)Nc2ccc(C)c(S(=O)(=O)N3CCOCC3)c2)c2ccccc2n1 7.91%
COc1cccc(-n2c(SCC(=O)c3c[nH]c4ccccc34)nc3ccccc3c2=O)c1 11.3%
Cc1cc(C)cc(Oc2nc3c(C)cccn3c(=O)c2/C=C(\C#N)C(=O)NC2CCS(=O)(=O)C2)c1 (centres undefined) 7.24%
Cc1ccc(C2(C)NC(=O)N(CC(=O)Nc3ccccc3C(=O)N3CCCCC3)C2=O)cc1 (centres undefined) 0.91%
Cc1cc(C(=O)OCC(=O)c2c(N)n(C)c(=O)n(C)c2=O)c(C)o1 -0.6% and 1.98%
NS(=O)(=O)c1ccc2nc(NC(=O)C3=COCCO3)sc2c1 3.87%
C/C(=N\Nc1ccc([N+](=O)[O-])cc1)c1ccc(-n2nncc2C(C)(C)C)cc1 -0.82%
COc1cc2c(cc1OC)CN(C(=O)c1cc(=O)c3ccccc3o1)CC2 -9.22%
Cc1ccc(OCCCCc2c(C)n[nH]c2C)cc1 4.8%
COCCNC(=O)Nc1ccc2nc(-c3ccco3)c(-c3ccco3)nc2c1 34%
Cc1ccc(OCCCC(=O)Nc2ccc3c(c2)OCCO3)cc1 -5.58%
Cc1ccc(Cl)cc1-c1ccc(/C=N/n2cnnc2)o1 -9.15%
CC(C)(C)c1ccc(C(=O)NCCn2c(N)c(C#N)c3nc4ccccc4nc32)cc1 6.81%
Cn1c(=O)c2c(nc(N/N=C/c3cccs3)n2Cc2ccc(Br)cc2)n(C)c1=O 1.14%
CC(CN1CCCCC1)OC(=O)c1ccccc1Cl (centres undefined) 7.67%
CCOc1ccc(-c2nnc(-c3ccco3)o2)cc1 11.9%
O=c1[nH]c2ccccc2n2c(-c3ccccc3)nnc12 20.4%
O=C(c1ccc(S(=O)(=O)NCc2ccco2)cc1)N1CCN(c2ccccc2)CC1 1.61%
